# Pf Dd2 inh: inhibitors of Plasmodium falciparum Dd2 growth; activity change, % at 10 µM; actives 2.3% (n = 94,000); AID 1159554; P. falciparum Dd2 growth, SYBR Green, 72 h; stronger effect = lower value; in the data active = activity change below about -80%; inconclusive = no clear call, values can overlap the other calls
# T cruzi growth-1: inhibitors of T. cruzi proliferation | T. cruzi beta-gal in NIH3T3, GalScreen luminescence, 90 h | actives 5.9% (n = 77,000) | inhibition, % at 8.34 µM;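 active = mean inhibition above about 93%, with at least 55% of replicates each passing it, limit read from the data, passing the limit was not always enough; inconclusive = only one of those two conditions holds; inactive = neither condition holds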
# C diff HTS: inhibitors of Clostridium difficile growth. Clostridium difficile clinical isolate growth, OD600, 24 h; stronger effect = lower value. growth activity, negative = inhibition, % at 16 µg/mL (by protocol). actives 0.25% (n = 86,000);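 active = mean growth activity at or below -80% and every replicate also at or below -80%; inconclusive = mean at or below -80% but some replicate above -80%; inactive = mean growth activity above -80%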
# T cruzi growth-2: inhibitors of T. cruzi proliferation; shares compounds with T cruzi growth-1; T. cruzi beta-gal in NIH3T3, GalScreen luminescence, 90 h; inhibition, % at 8.35 µM; actives 72% (n = 5,600); AID 651739;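 active = mean replicate inhibition above about 95% and at least 55% of replicates individually reaching it, limit read from the data; inconclusive = only one of the two criteria is met; inactive = neither criterion is met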
# T cruzi growth-3: inhibitors of T. cruzi proliferation; shares compounds with T cruzi growth-1; T. cruzi beta-gal in NIH3T3, GalScreen luminescence, 90 h; inhibition, % at 2.09 µM; actives 21% (n = 5,600); AID 651740;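 active = mean inhibition above about 95%, with at least 55% of replicates also reaching it, limit read from the data; inconclusive = meets just one of the two conditions; inactive = meets neither condition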
# 3T3 cytotox: cytotoxicity in mouse NIH/3T3 fibroblasts | shares compounds with T cruzi growth-1 | NIH/3T3 viability, CellTiter-Glo ATP luminescence, 90 h | cytotoxicity (signal decrease), % at 8.35 µM | actives 14% (n = 5,600) | AID 651742;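 active = mean signal decrease across replicates above about 35% based on untreated-well scatter, with enough replicates individually passing, limit read from the data; inconclusive = no rule stated though some were filed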
# NIH3T3 tox 2: kills mouse NIH/3T3 fibroblasts. shares compounds with T cruzi growth-1. NIH/3T3 viability, CellTiter-Glo ATP luminescence, 90 h. inhibition, % at 24.9 µM. actives 56% (n = 5,600). AID 651744;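 active = mean loss of cell viability signal at or above a set limit, and enough replicates individually reaching it; inconclusive = meets only the mean limit or only the replicate share; inactive = meets neither condition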
# Numbers stand for hits; - = inactive; ? = inconclusive; . = no result shown; ! = not confirmed by another sample. Sampled rows, rich in hits. Any-hit rate of the full collection: about 6.7%.
SMILES,Pf Dd2 inh,T cruzi growth-1,C diff HTS,T cruzi growth-2,T cruzi growth-3,3T3 cytotox,NIH3T3 tox 2
C[C@H]1CN([C@@H](C)CO)C(=O)c2cccc(NC(=O)c3ccc(-c4nccs4)cc3)c2O[C@H]1CN(C)Cc1ccc(C(F)(F)F)cc1,-,-,.,.,.,.,.
Cc1ccc(S(=O)(=O)Nc2ccc3c(c2)CC(=O)N([C@@H](C)CO)C[C@@H](C)[C@H](CN(C)Cc2ccc4c(c2)OCO4)O3)cc1,-,99,-,103,?,-,?
O=C(NCCN1CCCCC1)[C@@H]1N[C@@H]2c3ccc(-c4ccncc4)c(=O)n3C[C@@H]2[C@H]1CO,-,101.3,.,-,-,-,-
CO[C@H]1CN(C)C(=O)c2cc(NC(=O)c3ccccc3F)ccc2OC[C@@H](C)N(C)C[C@@H]1C,-,-,.,.,.,.,.
Cc1ccccc1-c1cnc2c(c1)C(=O)N([C@@H](C)CO)C[C@@H](C)[C@H](CN(C)CC1CCOCC1)O2,-,-,-,.,.,.,.
C[C@H]1CN([C@@H](C)CO)C(=O)c2cc(C#Cc3ccccc3F)cnc2O[C@@H]1CN(C)C(=O)Cc1ccncc1,-,95,-,?,-,-,-
CC(C)C#Cc1cnc2c(c1)C(=O)N([C@@H](C)CO)C[C@H](C)[C@H](CN(C)C(=O)Nc1cccc(F)c1)O2,-,-,-,.,.,.,.
CO[C@H]1CN(C)C(=O)c2ccc(NC(=O)c3ccccc3)cc2OC[C@@H](C)N(C(C)=O)C[C@@H]1C,-,-,-,.,.,.,.
N#C[C@H]1[C@H](c2ccc(-c3ccccc3F)cc2)[C@H](CO)N1C(=O)C1CC1,-,-,-,.,.,.,.
C[C@H](CO)N1C[C@H](C)[C@@H](CN(C)C(=O)Nc2ccc(C(F)(F)F)cc2)OCCCC[C@H](C)Oc2ccc(NC(=O)Cc3ccccc3)cc2C1=O,-84.6,127.7,-,108.1,110.3,-,?
C[C@H]1CN([C@@H](C)CO)C(=O)c2ccccc2-c2ccccc2CO[C@H]1CN(C)S(=O)(=O)c1ccccc1F,-,-,-,.,.,.,.
CCCC#Cc1ccc([C@H]2[C@H](CO)N3CCCCN(Cc4cccnc4)C[C@@H]23)cc1,-,115,-,108,-,-,90
CCC(=O)N1[C@@H]2Cn3c(cccc3=O)[C@H]1[C@@H](C(=O)NCc1ccc(F)cc1)[C@@H]2CO,-,-,-,.,.,.,.
CN(C)C(=O)C[C@@H]1C[C@H]2c3cc(NC(=O)c4ccc5c(c4)OCO5)ccc3O[C@H]2[C@H](CO)O1,-,-,-,.,.,.,.
C[C@@H]1CCCCO[C@@H](CN(C)C(=O)Nc2ccc(C(F)(F)F)cc2)[C@H](C)CN([C@@H](C)CO)C(=O)c2cc(NC(=O)Cc3ccccc3)ccc2O1,-,121.8,-,108.2,-,-,43.2
O=C(C[C@@H]1C[C@H]2c3cc(NC(=O)NC4CCCC4)ccc3O[C@H]2[C@@H](CO)O1)NCc1ccccn1,-,.,-,.,.,.,.
CC=Cc1ccc2n(c1=O)C[C@@H]1[C@@H](CO)[C@H](C(=O)NCCC)[C@H]2N1CC1CCOCC1 (mixture of isomers),-,-,-,.,.,.,.
CN1CCN(C(=O)C[C@H]2C=C[C@H](NC(=O)Cc3ccccn3)[C@H](CO)O2)CC1,-,-,.,.,.,.,.
C[C@H]1CN([C@@H](C)CO)C(=O)c2cc(C#CC3CCCCC3)cnc2O[C@@H]1CN(C)S(=O)(=O)c1ccccc1,-,?,-,111,-,-,87
O=C(C[C@@H]1C[C@H]2c3cc(NC(=O)CC4CC4)ccc3O[C@H]2[C@H](CO)O1)NCCc1ccccc1,-,-,-,.,.,.,.
C[C@H](CO)N1C[C@H](C)[C@@H](CN(C)C)Oc2ncc(C#Cc3ccccc3F)cc2C1=O,-,-,-,.,.,.,.
C[C@@H]1CN([C@H](C)CO)C(=O)c2cccc(NC(=O)Nc3ccc4c(c3)OCO4)c2O[C@H]1CN(C)Cc1ccc(Cl)c(Cl)c1,-,?,.,100.5,-,-,24.7
C[C@@H]1CN([C@@H](C)CO)C(=O)c2cc(C#Cc3ccccc3F)cnc2O[C@H]1CN(C)S(C)(=O)=O,-,-,.,.,.,.,.
O=C(C[C@H]1C[C@@H]2c3cc(NC(=O)c4ccc5c(c4)OCO5)ccc3O[C@@H]2[C@@H](CO)O1)NCc1ccc(Oc2ccccc2)cc1,-,148,-,111,-,42,34
CO[C@@H]1CN(C)C(=O)c2cc(NC(=O)c3cnccn3)ccc2OC[C@H](C)N(CC2CC2)C[C@H]1C,-,.,-,.,.,.,.
SMILES,Pf Dd2 inh,T cruzi growth-1,C diff HTS,T cruzi growth-2,T cruzi growth-3,3T3 cytotox,NIH3T3 tox 2
C[C@@H]1CN([C@H](C)CO)C(=O)c2cc(NC(=O)Cc3ccccc3)ccc2O[C@@H](C)CCCCO[C@H]1CN(C)C(=O)Nc1ccccc1,-,-,.,.,.,.,.
CCCC#Cc1ccc([C@@H]2[C@H]3CN(Cc4cccnc4)CCCCN3[C@H]2CO)cc1,-,-,-,.,.,.,.
COc1ccccc1S(=O)(=O)N(C)C[C@@H]1Oc2cc(/C=C/c3ccccc3)ccc2S(=O)(=O)N([C@@H](C)CO)C[C@@H]1C,-,-,-,.,.,.,.
CC=Cc1ccc2n(c1=O)C[C@@H]1[C@@H](CO)[C@H](C(=O)NCCC)[C@H]2N1CC1CC1 (mixture of isomers),-,101.9,-,-,-,-,-
C[C@H]1CCCCO[C@H](CN(C)S(=O)(=O)c2ccccc2)[C@@H](C)CN([C@@H](C)CO)C(=O)c2cc(NS(=O)(=O)c3cccs3)ccc2O1,.,-,-,.,.,.,.
CO[C@@H]1CN(C)C(=O)c2cc(NC(=O)C3CCOCC3)ccc2OC[C@@H](C)N(Cc2nccs2)C[C@H]1C,-,-,.,.,.,.,.
COc1ccc(S(=O)(=O)Nc2ccc3c(c2)C(=O)N([C@H](C)CO)C[C@@H](C)[C@H](CN(C)Cc2ccc(C(=O)Nc4ccccc4N)cc2)O3)cc1,-,-,-,.,.,.,.
Cc1cc(C(=O)Nc2ccc3c(c2)C(=O)N(C)[C@@H]2CC[C@H](CC(=O)NCc4ccc(-c5ccccc5)cc4)O[C@@H]2CO3)no1,.,103,-,?,?,78,75
C[C@@H]1CN([C@@H](C)CO)C(=O)c2cc(C#CC3CCCCC3)cnc2O[C@@H]1CN(C)S(C)(=O)=O,-,-,-,.,.,.,.
C[C@@H]1CCCCO[C@H](CN(C)S(=O)(=O)c2cccs2)[C@H](C)CN([C@@H](C)CO)C(=O)c2cc(NC(=O)NC3CCCCC3)ccc2O1,-84,100,-,105,-,-,-
C[C@H](CO)N1C[C@H](C)[C@@H](CN(C)S(=O)(=O)c2ccc(C#N)cc2)OCc2ccccc2-c2c(n(C)c3ccccc23)C1=O,-,?,.,112,-,-,-
